# Experimental data as given in PubChem BioAssay (Tox21).
# Records with an inconclusive call do not appear. A call without a number means that no potency is given here. Unmarked numbers belong to inactive results. Activity calls are given as the source filed them. Unless noted, calls come from the whole dose curve; as a rule, active = well fitted curve in the direction sought with a large enough effect in the repeat runs; inconclusive = weak or mixed curves; inactive = no such curve, though single readings can be large; an effect the other way counts as inactive or inconclusive.
# Columns and labels:
# [1] = qHTS assay to identify aromatase inhibitors - cell viability counter screen (AID 743084);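 note: cells stimulated with testosterone during compound exposure; nearly all actives have a fitted effect of over 55% in size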
# [2] = target: Aryl hydrocarbon receptor (Homo sapiens) (UniProt P35869); experiment: qHTS assay to identify small molecule that activate the aryl hydrocarbon receptor (AhR) signaling pathway (AID 743085); note: nearly all actives have a fitted effect of over 15% in size; note: potency is the fitted concentration of half-maximal effect;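 for activation: HG2L7.5c1 human HepG2 liver cells with stably integrated DRE-driven firefly reporter; series mostly up to about 70 µM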
# Summary of the method: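 A multiplexed format paired cell viability (CellTiter-Fluor fluorescence) with AhR-dependent luciferase output (ONE-Glo luminescence) in the same wells of HepG2 DRE-luc cells after 24 h compound exposure at 37C.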
# [3] = target: Peroxisome proliferator-activated receptor gamma (Homo sapiens) (UniProt P37231); experiment: qHTS assay to identify small molecule antagonists of the peroxisome proliferator-activated receptor gamma (PPARg) signaling pathway (AID 743191; calls by dose curve; note: series mostly up to about 63 µM; nearly all actives have a fitted effect of over 30% in size)
# Summary of the method: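 Beta-lactamase reporter under UAS control in HEK293H PPARg-bla cells; compound treatment 17 h at 37C. Read-out: fluorescence intensity after 1 h room-temperature incubation with LiveBLAzer B/G FRET substrate.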
# [4] = qHTS assay to identify small molecule antagonists of the peroxisome proliferator-activated receptor gamma (PPARg) signaling pathway - cell viability counter screen (AID 743194); note: nearly all actives have a fitted effect of over 55% in size
# Summary of the method: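 Viability was measured as CellTiter-Glo luminescence in GeneBLAzer PPARg UAS-bla HEK293H cells. These cells had been exposed 17 h at 37 C to compounds together with rosiglitazone at 50 nM final, with the beta-lactamase readout taken in the same wells.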
# [5] = qHTS assay for small molecule activators of the heat shock response signaling pathway - cell viability counter screen (AID 743209); note: nearly all actives have a fitted effect of over 50% in size
# Summary of the method: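 Same-well multiplex: after 2.5 h room-temperature incubation with LiveBLAzer B/G substrate and fluorescence reading, CellTiter-Glo reagent was added to HSE-bla HeLa cells that had received compound for 5 h at 37 C; luminescence read after 30 min.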
# [6] = qHTS assay for small molecule activators of the heat shock response signaling pathway (AID 743210; active = well fitted activation curve with a large enough effect in the signal ratio in the repeat runs, with a control signal flat, not every such curve was filed as active; the % refers to the signal ratio;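 note: HeLa cells with beta-lactamase reporter driven by heat shock elements; series mostly up to about 63 µM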)
# Summary of the method: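 Fluorescence from a cleaved B/G FRET substrate (2.5 h, room temp) reports HSE-driven beta-lactamase in HeLa cells treated 5 h at 37 C with DMSO-dissolved compounds.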
# [7] = qHTS assay to identify small molecule that activate the aryl hydrocarbon receptor (AhR) signaling pathway - cell viability counter screen (AID 743086);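 note: HepG2 liver cells carrying the AhR DRE luciferase reporter; series mostly up to about 70 µM; nearly all actives have a fitted effect of over 45% in size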
# Summary of the method: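 Cytotoxicity counter screen: CellTiter-Fluor signal (30 min, 37 C) in 4000 HepG2 cells/well carrying the DRE-luciferase reporter, following 24 h compound exposure at 37 C.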
# [8] = target: Peroxisome proliferator-activated receptor gamma (Homo sapiens) (UniProt P37231); experiment: qHTS assay to identify small molecule agonists of the peroxisome proliferator-activated receptor gamma (PPARg) signaling pathway (AID 743094; active = well fitted activation curve with a large enough effect in the signal ratio in the repeat runs, not every such curve was filed as active; the % refers to the signal ratio)
# Summary of the method: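 Cell-based bla reporter, HEK293H background, PPARg-driven UAS. Pre-incubation 5 h, 37C, 5% CO2. Compound 17 h, 37C. Substrate 1 h RT; fluorescence.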
# [9] = qHTS assay for small molecule agonists of the antioxidant response element (ARE) signaling pathway (AID 743202; active = well fitted activation curve with a large enough effect in the signal ratio in the repeat runs, not every such curve was filed as active; the % refers to the signal ratio; note: potency is the fitted concentration of half-maximal effect)
# Summary of the method: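 Beta-lactamase reporter activity, read as fluorescence intensity, reflects ARE/Nrf2 pathway induction in HepG2 cells after 16 h compound exposure at 37 C; substrate loading was 2 h at room temperature.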
# [10] = qHTS assay for small molecule agonists of the antioxidant response element (ARE) signaling pathway - cell viability counter screen (AID 743203; calls by dose curve; note: nearly all actives have a fitted effect of over 55% in size)
# Summary of the method: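 Measured in the same wells as the beta-lactamase ARE reporter, this read-out is CellTiter-Glo luminescence from HepG2 ARE-bla cells given compounds for 16 hrs.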
# Sequence of Aryl hydrocarbon receptor (Homo sapiens) (P35869 whole entry, looked up): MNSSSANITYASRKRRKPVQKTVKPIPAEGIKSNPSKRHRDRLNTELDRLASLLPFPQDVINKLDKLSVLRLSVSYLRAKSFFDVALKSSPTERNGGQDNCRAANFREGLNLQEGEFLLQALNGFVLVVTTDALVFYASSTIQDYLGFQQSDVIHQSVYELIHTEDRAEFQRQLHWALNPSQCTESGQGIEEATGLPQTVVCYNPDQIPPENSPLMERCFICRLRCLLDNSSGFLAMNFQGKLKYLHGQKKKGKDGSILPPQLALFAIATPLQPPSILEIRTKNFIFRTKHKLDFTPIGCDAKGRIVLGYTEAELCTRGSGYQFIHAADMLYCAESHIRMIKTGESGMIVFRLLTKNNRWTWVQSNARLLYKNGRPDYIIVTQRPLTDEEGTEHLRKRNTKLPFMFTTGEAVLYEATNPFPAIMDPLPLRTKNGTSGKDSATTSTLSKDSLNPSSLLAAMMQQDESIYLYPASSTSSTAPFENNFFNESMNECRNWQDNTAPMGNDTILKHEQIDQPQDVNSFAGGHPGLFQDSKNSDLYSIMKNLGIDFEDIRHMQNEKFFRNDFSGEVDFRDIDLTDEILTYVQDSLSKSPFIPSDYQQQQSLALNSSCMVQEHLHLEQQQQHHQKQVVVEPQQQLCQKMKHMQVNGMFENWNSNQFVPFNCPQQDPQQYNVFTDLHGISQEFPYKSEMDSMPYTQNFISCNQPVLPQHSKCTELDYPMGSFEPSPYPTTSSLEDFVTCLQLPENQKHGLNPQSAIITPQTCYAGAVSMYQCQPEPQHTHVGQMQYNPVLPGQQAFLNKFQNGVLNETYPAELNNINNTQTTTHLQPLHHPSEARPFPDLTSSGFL
# Sequence of Peroxisome proliferator-activated receptor gamma (Homo sapiens) (P37231 whole entry, looked up): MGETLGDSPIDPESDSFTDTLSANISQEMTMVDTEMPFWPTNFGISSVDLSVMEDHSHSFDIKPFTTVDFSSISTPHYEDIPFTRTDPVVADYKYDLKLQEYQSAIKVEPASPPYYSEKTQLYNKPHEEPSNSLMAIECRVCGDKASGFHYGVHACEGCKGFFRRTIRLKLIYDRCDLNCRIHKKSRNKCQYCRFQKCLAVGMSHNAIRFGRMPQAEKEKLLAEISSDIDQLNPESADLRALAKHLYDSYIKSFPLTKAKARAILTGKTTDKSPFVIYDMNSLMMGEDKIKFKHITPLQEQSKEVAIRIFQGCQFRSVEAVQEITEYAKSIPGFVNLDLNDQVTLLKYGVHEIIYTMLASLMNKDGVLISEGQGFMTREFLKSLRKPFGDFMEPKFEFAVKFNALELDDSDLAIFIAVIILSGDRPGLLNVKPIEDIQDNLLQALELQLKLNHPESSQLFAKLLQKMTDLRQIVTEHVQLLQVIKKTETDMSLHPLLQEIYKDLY
compound,measurement,setting,value
COc1cccc([C@H](O)C2CCN(CCc3ccc(F)cc3)CC2)c1OC,Potency,[1],inactive
same,Potency,[2],inactive
same,Potency,[3],inactive
same,Potency,[4],inactive
same,outcome,[5],inactive
same,outcome,[6],inactive
CCOc1ccc(NC(C)=O)cc1N,Potency,[1],inactive
same,Potency,[7],inactive
same,Potency,[8],inactive
same,Potency,[3],inactive
same,Potency,[4],inactive
same,Potency,[9],inactive
same,Potency,[10],inactive
same,outcome,[5],inactive
Cc1nc2sccn2c(=O)c1CCN1CCC(=C(c2ccc(F)cc2)c2ccc(F)cc2)CC1,Potency,[1],inactive
same,Potency,[2],inactive
same,Potency,[4],inactive
same,Potency,[10],inactive
same,outcome,[6],inactive
CCn1nc(Cc2ccccc2)cc1C1CCN(C[C@H]2C[C@H](N(C)[C@@H](C(=O)O)C(C)C)C[C@@H]2c2cccc(F)c2)CC1,Potency,[1],inactive
same,Potency,[2],inactive
same,Potency,[4],inactive
same,Potency,[10],inactive
same,outcome,[6],inactive
C=CC(C)CCC=C(C)C (centres undefined),Potency,[1],inactive
same,Potency,[7],inactive
same,Potency,[8],inactive
same,Potency,[3],inactive
same,Potency,[4],inactive
same,Potency,[9],inactive
same,Potency,[10],inactive
same,outcome,[5],inactive
same,outcome,[6],inactive
C1=COCCC1,Potency,[1],inactive
same,Potency,[7],inactive
same,Potency,[8],inactive
same,Potency,[3],inactive
same,Potency,[4],inactive
same,Potency,[9],inactive
same,Potency,[10],inactive
same,outcome,[5],inactive
same,outcome,[6],inactive
C/C(=C(\CCO)SS/C(CCO)=C(\C)N(C=O)Cc1cnc(C)nc1N)N(C=O)Cc1cnc(C)nc1N,Potency,[1],inactive
same,Potency,[7],inactive
same,Potency,[8],inactive
same,Potency,[3],inactive
same,Potency,[4],inactive
same,outcome,[5],inactive
same,outcome,[6],inactive
O=C(N[C@@H](Cc1ccccc1)[C@@H](O)C(=O)N1C[C@@H](O)[C@@H](O)C1)c1cc2cc(Cl)ccc2[nH]1,Potency,[1],inactive
same,Potency,[2],inactive
same,Potency,[8],inactive
same,Potency,[4],inactive
same,Potency,[10],inactive
same,outcome,[5],inactive
Cc1c(N=C=O)cccc1N=C=O,Potency,[1],inactive
same,Potency,[7],inactive
same,Potency,[8],inactive
same,Potency,[3],inactive
same,Potency,[4],inactive
same,Potency,[10],inactive
same,outcome,[5],inactive
same,outcome,[6],inactive
C/C=C1\[C@H]2C=C(C)C[C@]1(N)c1ccc(=O)[nH]c1C2,Potency,[1],inactive
same,Potency,[7],inactive
same,Potency,[8],inactive
same,Potency,[3],inactive
same,Potency,[4],inactive
same,Potency,[10],inactive
same,outcome,[5],inactive
same,outcome,[6],inactive
CNc1ccccc1,Potency,[1],inactive
same,Potency,[7],inactive
same,Potency,[8],inactive
same,Potency,[3],inactive
same,Potency,[4],inactive
same,Potency,[9],inactive
same,Potency,[10],inactive
same,outcome,[6],inactive
NC(=O)c1cc[n+](CC2=C(C(=O)[O-])N3C(=O)[C@@H](NC(=O)Cc4cccs4)[C@H]3SC2)cc1,Potency,[1],inactive
same,Potency,[7],inactive
same,Potency,[8],inactive
same,Potency,[3],inactive
same,Potency,[4],inactive
same,Potency,[10],inactive
same,outcome,[5],inactive
same,outcome,[6],inactive
COC=O,"activity change, negative = cytotoxicity",[1],0.892% [at 8.47 µM]
same,"viability change, negative = cytotoxic",[7],14.9% [at 8.47 µM]
same,activation,[8],1.2% [at 7.08 µM]
same,"ratio activity, negative = inhibition",[3],0.629% [at 5.95 µM]
same,"activity change, negative = cytotoxicity",[4],-0.602% [at 5.95 µM]
same,activation,[9],-6.55% [at 8.36 µM]
same,"viability change, negative = cytotoxic",[10],-4.87% [at 8.36 µM]
same,"activity change, negative = cytotoxicity",[5],-11.9% [at 5.95 µM]
C1CCN(CN2CCCCC2)CC1,Potency,[1],inactive
same,Potency,[7],inactive
same,Potency,[8],inactive
same,Potency,[3],inactive
same,Potency,[4],inactive
same,Potency,[10],inactive
same,outcome,[5],inactive
same,outcome,[6],inactive
CCCC(=O)OCCC(C)C,Potency,[1],inactive
same,Potency,[7],inactive
same,Potency,[8],inactive
same,Potency,[3],inactive
same,Potency,[4],inactive
same,Potency,[9],inactive
same,Potency,[10],inactive
same,outcome,[5],inactive
same,outcome,[6],inactive
Cc1cccc(C)c1NC(=O)CN1CCCC1,Potency,[1],inactive
same,Potency,[7],inactive
same,Potency,[8],inactive
same,Potency,[3],inactive
same,Potency,[4],inactive
same,Potency,[9],inactive
same,Potency,[10],inactive
same,outcome,[5],inactive
same,outcome,[6],inactive
O=C(O)c1ccccc1[N+](=O)[O-],Potency,[1],inactive
same,Potency,[7],inactive
same,Potency,[8],inactive
same,Potency,[3],inactive
same,Potency,[4],inactive
same,Potency,[10],inactive
same,outcome,[6],inactive
CC(=O)CC/C=C(\C)CC/C=C(\C)CC/C=C(\C)CCC=C(C)C,Potency,[1],inactive
same,Potency,[7],inactive
same,Potency,[8],inactive
same,Potency,[3],inactive
same,Potency,[4],inactive
same,Potency,[10],inactive
same,outcome,[5],inactive
same,outcome,[6],inactive
Cc1ccccc1CCO,Potency,[1],inactive
same,Potency,[7],inactive
same,Potency,[8],inactive
same,Potency,[3],inactive
same,Potency,[4],inactive
same,Potency,[10],inactive
same,outcome,[6],inactive
CC(=O)S[C@H](C(=O)N[C@H]1Cc2ccccc2[C@H]2CCC[C@@H](C(=O)O)N2C1=O)C(C)C,Potency,[1],inactive
same,Potency,[2],inactive
same,Potency,[7],inactive
same,Potency,[10],inactive
same,outcome,[5],inactive
same,outcome,[6],inactive
CC(C)(Cc1c[nH]c2ccccc12)NCC(O)COc1ccccc1C#N (centres undefined),Potency,[1],inactive
same,Potency,[2],29.8 µM (active)
same,Potency,[4],inactive
same,outcome,[5],inactive
same,outcome,[6],inactive
CO[C@@H]1[C@@H](O[C@@H]2O[C@H](C)[C@@H](O[C@H]3C[C@@](C)(O)[C@@H](O)[C@H](C)O3)[C@H](N(C)C)[C@H]2O)[C@@H](CC=O)C[C@@H](C)[C@@H](O[C@@H]2CC[C@H](N(C)C)[C@@H](C)O2)/C=C/C=C/C[C@@H](C)OC(=O)C[C@H]1OC(C)=O,Potency,[1],inactive
same,Potency,[2],inactive
same,Potency,[8],inactive
same,Potency,[3],inactive
same,Potency,[4],inactive
same,Potency,[9],inactive
same,outcome,[6],inactive
O=C(OC1C[C@H]2CC[C@@H](C1)[N+]21CCCC1)C(O)(c1ccccc1)c1ccccc1 (some centres undefined),Potency,[1],inactive
same,Potency,[7],inactive
same,Potency,[8],inactive
same,Potency,[3],inactive
same,Potency,[4],inactive
same,Potency,[9],inactive
same,Potency,[10],inactive
same,outcome,[5],inactive
same,outcome,[6],inactive
Cc1cc(N)n(-c2ccccc2)n1,Potency,[1],inactive
same,Potency,[7],inactive
same,Potency,[8],inactive
same,Potency,[3],inactive
same,Potency,[4],inactive
same,Potency,[9],inactive
same,outcome,[5],inactive
same,outcome,[6],inactive
Clc1ccccc1-c1nc(-c2ccncc2)no1,Potency,[1],inactive
same,Potency,[7],inactive
same,Potency,[8],inactive
same,Potency,[3],inactive
same,Potency,[4],inactive
same,Potency,[9],1.68 µM (active)
same,Potency,[10],inactive
same,outcome,[5],inactive
same,outcome,[6],inactive
Nc1ccc(F)cc1F,Potency,[1],inactive
same,Potency,[7],inactive
same,Potency,[8],inactive
same,Potency,[3],inactive
same,Potency,[4],inactive
same,Potency,[9],inactive
same,Potency,[10],inactive
same,outcome,[6],inactive
CCOc1ccc2c(c1)C(C)CC(C)(C)N2 (centres undefined),Potency,[1],inactive
same,Potency,[7],inactive
same,Potency,[8],inactive
same,Potency,[3],inactive
same,Potency,[4],inactive
same,Potency,[9],inactive
same,Potency,[10],inactive
same,outcome,[5],inactive
same,outcome,[6],inactive
O=[N+]([O-])c1ccccc1CCO,Potency,[1],inactive
same,Potency,[7],inactive
same,Potency,[8],inactive
same,Potency,[3],inactive
same,Potency,[4],inactive
same,Potency,[10],inactive
same,outcome,[5],inactive
same,outcome,[6],inactive
C[C@H]1C[C@H]2[C@@H]3CCC4=CC(=O)C=C[C@]4(C)[C@@]3(F)[C@@H](O)C[C@]2(C)[C@@]1(O)C(=O)COP(=O)(O)O,Potency,[1],inactive
same,Potency,[2],inactive
same,Potency,[8],inactive
same,Potency,[4],inactive
same,Potency,[9],inactive
same,Potency,[10],inactive
same,outcome,[5],inactive
same,outcome,[6],inactive
CC(CCl)OC(C)CCl (centres undefined),Potency,[1],inactive
same,Potency,[7],inactive
same,Potency,[8],inactive
same,Potency,[3],inactive
same,Potency,[4],inactive
same,Potency,[9],inactive
same,Potency,[10],inactive
same,outcome,[5],inactive
same,outcome,[6],inactive
